Measured values from PubChem BioAssay (NCATS).
Results filed as inconclusive are left out. Values without a mark were called inactive. The source made the active and inactive calls. The call rests on the fitted dose curve; in most records, active means well fitted cell-killing curve with a large enough effect; inconclusive means small, poorly fitted or top-dose-only effect, or effect the other way; inactive means no such curve, though single readings can be large or run the other way.

Test: Quantitative High-Throughput drug screen in 47 multiple myeloma cell lines against the NCATS MIPE library collection: JJN3_DSMZ cell viability assay (AID 1918966; further: nearly all actives have a fitted effect of over 50% in size)
Conditions: JJN3 myeloma cells viability, CellTiter-Glo ATP, 48 h; series mostly up to 45.8 µM; viability, % of DMSO: at the top concentration
Outline: (§1)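 Primary qHTS used for cherry-picking: cells at 500/well, library compounds for 48 h (37C, 5% CO2), luminescent ATP assay.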
Potency means the concentration at half of the fitted maximal effect.

SMILES	Potency
CCc1cc(-c2n[nH]c(C)c2-c2ccc3c(c2)OCCO3)c(O)cc1O	4.18 µM (active)
CN(C(Cc1ccc(OS(=O)(=O)c2cccc3cnccc23)cc1)C(=O)N1CCN(c2ccccc2)CC1)S(=O)(=O)c1cccc2cnccc12 (centres undefined)	5.9 µM (active)
COc1cc2nc(-c3cc(F)ccc3O)nc(N[C@@H]3CNC[C@@H]3C(C)(C)O)c2cc1OC	11.8 µM (active)
O=S(=O)(NCCNCC=Cc1ccc(Br)cc1)c1cccc2cnccc12	16.6 µM (active)
C=CC[N+]1([C@H]2C[C@H]3[C@@H]4CC[C@H]5C[C@H](O)[C@@H](N6CCOCC6)C[C@]5(C)[C@@H]4CC[C@]3(C)[C@H]2OC(C)=O)CCCC1	0.0053 µM (active)
CN[C@@H]1CN(c2ccc3c(=O)c(C(=O)O)cn(-c4nccs4)c3n2)C[C@@H]1OC	8.12 µM (active)
COc1c(C)cnc(Cn2cnc3c(Cl)nc(N)nc32)c1C	0.166 µM (active)
CC(=O)NCCC(=O)N[C@@H](CCC(N)=O)C(=O)N[C@@H](CO)C(=O)N[C@@H](CCC(N)=O)C(=O)N[C@@H](CCC(N)=O)C(=O)N[C@H](C(=O)N[C@@H](Cc1ccccc1)C(=O)N[C@]1(C)CCCCCCC=CCCC[C@@](C)(C(=O)N[C@@H](CCC(N)=O)C(=O)N[C@@H](CC(N)=O)C(N)=O)NC(=O)[C@H](CC(C)C)NC(=O)[C@H](CC(C)C)NC(=O)[C@@H](CCCNC(=N)N)NC(=O)[C@H](Cc2c[nH]c3ccccc23)NC(=O)[C@H](CC(C)C)NC(=O)[C@H](CC(N)=O)NC1=O)[C@H](C)O	14.8 µM (active)
COc1ccc2c(c1)c(C1=C(c3c[nH]c4ccccc34)C(=O)NC1=O)cn2CCCN(C)C	20.9 µM (active)
Cc1ccc(S(=O)(=O)OCC(=O)Nc2ccc(C(=O)O)c(O)c2)cc1	16.6 µM (active)

Test: Quantitative High-Throughput drug screen in 47 multiple myeloma cell lines against the NCATS MIPE library collection: H1112_PLB cell viability assay (AID 1918967; further: nearly all actives have a fitted effect of over 30% in size)
Conditions: H1112 myeloma cells viability, ATP luminescence, 48 h; series mostly up to 45.8 µM; viability: at the top concentration
Outline: as §1

SMILES	Potency	viability
CCc1cc(-c2n[nH]c(C)c2-c2ccc3c(c2)OCCO3)c(O)cc1O	8.33 µM (active)	
COc1ccc(CCN(C)CCCOc2ccc(S(=O)(=O)c3[nH]c4ccccc4c3C(C)C)cc2)cc1OC	18.7 µM (active)	
Clc1ccc(COC(Cn2ccnc2)c2ccc(Cl)cc2Cl)c(Cl)c1 (centres undefined)	18.7 µM (active)	
CC1(C)[C@H]2CC[C@]3(C)[C@@H](C(=O)C=C4[C@@H]5C[C@@](C)(C(=O)O)CC[C@]5(C)CC[C@]43C)[C@@]2(C)CC[C@@H]1O		98.8%
CN(C(Cc1ccc(OS(=O)(=O)c2cccc3cnccc23)cc1)C(=O)N1CCN(c2ccccc2)CC1)S(=O)(=O)c1cccc2cnccc12 (centres undefined)	8.33 µM (active)	
CC(=O)OCC(=O)[C@@]1(O)CC[C@H]2[C@@H]3CCC4=CC(=O)C=C[C@]4(C)[C@@H]3[C@@H](O)C[C@@]21C		114%
COc1cc2nc(-c3cc(F)ccc3O)nc(N[C@@H]3CNC[C@@H]3C(C)(C)O)c2cc1OC	14.8 µM (active)	
Nc1ncnc2c1ncn2[C@@H]1O[C@H](CO)[C@@H](O)[C@@H]1O		115%
C=C[C@@H]1CN2CCC1C[C@@H]2C(O)c1ccnc2ccc(OC)cc12 (some centres undefined)		89%
CO[C@H]1/C=C\O[C@@]2(C)Oc3c(C)c(O)c4c(O)c(c5c(nc6cc(C)ccn65)c4c3C2=O)NC(=O)C(C)=CC=C[C@H](C)[C@H](O)[C@@H](C)[C@@H](O)[C@@H](C)[C@H](OC(C)=O)[C@H]1C		99.7%
O=S(=O)(NCCNCC=Cc1ccc(Br)cc1)c1cccc2cnccc12	14.8 µM (active)	
CN(C)c1nc(Cc2ccc(NC(=O)c3ccc(C(F)(F)F)cc3)cc2)nc(N(C)C)c1CC(=O)O		114%
CN[C@@H]1CN(c2ccc3c(=O)c(C(=O)O)cn(-c4nccs4)c3n2)C[C@@H]1OC	12.9 µM (active)	
Cc1ccc2c(c1)c1c(n2CCc2ccc(C)nc2)CCN(C)C1		85.1%
CNC(=O)[C@H](Cc1ccccc1)NC(=O)[C@H](CC(C)C)[C@H](CSc1cccs1)C(=O)NO	20.9 µM (active)	
COc1c(C)cnc(Cn2cnc3c(Cl)nc(N)nc32)c1C	0.132 µM (active)	
OC[C@H]1O[C@@H](O[C@H]2[C@@H](O)[C@@](O)(CO)O[C@@H]2CO)[C@H](O)[C@@H](O)[C@@H]1O		97.9%
Cc1ccc(S(=O)(=O)OCC(=O)Nc2ccc(C(=O)O)c(O)c2)cc1	20.9 µM (active)	
C[C@@H]1[C@H](O)[C@@H](C)C=CC=CC=CC=CC=CC=CC=C[C@H](O[C@@H]2O[C@H](C)[C@H](O)[C@H](N)[C@@H]2O)C[C@@H]2O[C@](O)(C[C@@H](O)C[C@@H](O)[C@H](O)CC[C@@H](O)C[C@@H](O)CC(=O)O[C@H]1C)C[C@H](O)[C@@H]2C(=O)O	3.32 µM (active)	
